# PubChem BioAssay
# Test: Plasmodium falciparum growth inhibition, primary screen, strain 3D7, DAPI fluorescence, 100 nL (AID 1184);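 further: parasites grown inside human red blood cells in medium with human serum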
# Settings: P. falciparum 3D7 growth, 3 d, higher = more signal
row,SMILES,z-score
1,COC(=O)[C@@]1(Cc2ccccc2)[C@H]2c3cc(C(=O)N(C)C)n(Cc4nc5ccccc5[nH]4)c3C[C@H]2CN1C(=O)c1ccccc1,-0.542
2,CC(C)C(=C=CC[C@H](O)c1cccc(OCCO)c1)C[C@H](O)c1ccccn1,-0.991
3,COc1ccc(CCNC(=O)[C@@H]2c3ccccc3C(=O)N(C(C)C)[C@H]2c2ccc(CO)cc2)cc1,1.13
4,COCCOC(=O)N1C(=O)[C@@]2(c3cc(C#CCNC(N)=O)ccc31)[C@H](C(=O)Nc1nc3ccccc3s1)[C@H]1C(=O)O[C@H](c3ccccc3)[C@H](c3ccccc3)N1[C@@H]2c1ccc(O)cc1,0.106
5,O=C(c1ccccc1)N1Cc2ccccc2C[C@@]2(N=C(c3ccc(OCCCO)cc3)O[C@H]2c2ccccc2)C1=O,-1.92
6,CC(=O)NCCCC[C@@H]1NC(=O)[C@H]2C[C@@H](C(=O)NCCCCCN)[C@@H](c3ccc(O)cc3)N2C1=O,0.0481
7,COc1ccc(NN2C(C(O)c3ccc(F)cc3)C=CC3C(=O)N(C4CCCCC4)C(=O)C32)cc1 (configuration not stated),-0.517
8,C=C(COC)C(=O)CC[C@@H](OC(=O)c1ccccc1-c1ccccc1C(=O)O)c1ccccc1OCCO,-2.51
9,COc1ccc(C(O)C2C=CC3C(=O)N(C)C(=O)C3N2Nc2ccccc2)cc1 (configuration not stated),-0.142
10,C=CCOC(=O)[C@H]1[C@@H]2C(=O)O[C@@H](c3ccccc3)[C@@H](c3ccccc3)N2[C@@H](c2ccc(OCCOC(=O)[C@H]3C[C@H]4C(=O)NCC(=O)N4[C@H]3c3ccc(O)cc3)cc2)[C@]12C(=O)Nc1ccccc12,-1.56
11,CN1C2C=C(c3ccc(CO)cc3)C(C3C(=O)N(C(N)=O)C(=O)C32)C1C1CC1 (configuration not stated),-0.854
12,C=CCNC(=O)[C@H]1[C@@H]2C(=O)O[C@@H](c3ccccc3)[C@@H](c3ccccc3)N2[C@@H](c2ccc(OCCO)cc2)[C@]12C(=O)Nc1ccc(C#Cc3ccc(OC)cc3)cc12,-2.39
13,O=C(N1CCOCC1)[C@]1(CCS(=O)(=O)c2ccccc2)N=C(c2ccc(OCCCO)cc2)O[C@@H]1c1ccccc1,-2.21
14,Cc1c(NC(=O)/C(C#N)=C/C=C/c2ccc([N+](=O)[O-])cc2)c(=O)n(-c2ccccc2)n1C,-0.363
15,COC(=O)C(CC#Cc1ccc2c(c1)[C@]1(C(=O)N2)[C@H](c2ccccc2OCCO)N2[C@H](c3ccccc3)[C@H](c3ccccc3)OC(=O)[C@H]2[C@@H]1C(=O)N1CCN(c2ncccn2)CC1)C(=O)OC,-2.27
16,C[C@]1(C(=O)NC2CC2)c2ccccc2C(=O)N(Cc2cc(F)cc(C(F)(F)F)c2)[C@H]1c1ccc(CO)cc1,0.0713
17,[N-]=[N+]=NCc1ccccc1C[C@@]1(C(N)=O)N=C(c2ccc(OCCCO)cc2)O[C@@H]1c1ccccc1N=[N+]=[N-],-2.41
18,C=C(COC)C(=O)CC[C@H](OC(C)=O)c1ccc(CO)o1,-0.689
19,CCCCC=C[C@@H](NC(=O)C(C)(C)C)c1ccccc1,-0.501
20,O=C1NC(=O)C2C1C=CC(C(O)C(c1ccccc1)c1ccccc1)N2Nc1ccccn1 (configuration not stated),-0.315
21,CCOC(=O)C[C@H]1[C@H](OC(=O)c2ccc(-c3ccccc3)cc2)[C@@H](NC(=O)C2CCCCC2)c2cc(OCCCO)ccc2N1C(=O)Cc1ccc(OC)cc1,-0.0911
22,C=CCOC(=O)[C@H]1[C@@H]2C(=O)O[C@@H](c3ccccc3)[C@@H](c3ccccc3)N2[C@@H](c2ccc(OCCOC(=O)[C@H]3C[C@H]4C(=O)NCC(=O)N4[C@H]3c3cccc(OCCO)c3)cc2)[C@]12C(=O)Nc1ccc(I)cc12,-1.8
23,CC1CC/C=C\[C@H]2OC34C=CCN(C(C)C)C(=O)[C@H]3N(C(C)CO)C(=O)[C@@H]4C2C(=O)O1 (some centres not stated),-0.577
24,COCCOC(=O)N1C(=O)[C@@]2(c3cc(C#CCNC(N)=O)ccc31)[C@H](C(N)=O)[C@H]1C(=O)O[C@H](c3ccccc3)[C@H](c3ccccc3)N1[C@@H]2c1ccc(O)cc1,1.75
25,[N-]=[N+]=NCc1ccccc1[C@H]1OC(c2ccc(OCCCO)cc2)=N[C@@]1(Cc1ccccc1N=[N+]=[N-])C(=O)O,0.58
26,COc1cccc(C)c1NC(=O)O[C@H]1[C@H](OC(=O)Nc2ccc3c(c2)OCO3)[C@H](OC(=O)Nc2ccc3c(c2)OCO3)[C@@H](OC)O[C@@H]1CO,-2.29
27,CN(C)CCCC[C@@H]1NC(=O)[C@H]2C[C@@H](C(=O)NCCCCCCNC(=O)CS)[C@@H](c3cccc(OCCO)c3)N2C1=O,0.162
